Rab9 prom act – Rab9 promoter activation; hit rate 2.8% among 320,000; Potency, µM (top dose mostly 9.22 µM), without a hit: top-dose activation, negative = inhibition, usual class: activators; Huh7 Rab9 promoter-luciferase reporter, luminescence, 24 h; also: % of control where 0% means no effect; nearly all actives have a fitted effect of over 60% in size
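Huh7 cells stably carrying a Rab9 promoter-luciferase reporter, 1500 cells per well in OP-MEM I with 10% FBS, treated with compound 24 hours at 37C. Luciferase activity read by luminescence after 10 minutes with Amplite reagent.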
ELG1 repair inh – blocks ELG1-dependent DNA repair in HEK293T cells. HEK293T ELG1-luciferase reporter, luminescence, 16 h; DNA damage induced by 5-fluorouridine. Potency, µM (top dose mostly 46.1 µM), inactives show at the top dose activity change, negative = inhibition, usual class: inhibitors. hit rate 2.3% among 330,000; also: % is scaled to controls: 0 for no effect and ±100 for the full control effect; nearly all actives have a fitted effect of over 55% in size
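Cells (2,000 per well) received 5-fluorouridine plus test compound or DMSO and were incubated 16 hr at 37 °C, 5% CO2. Luciferase activity was read by luminescence 30 min after ONE-Glo addition; signal suppression marked inhibition of damage-induced ELG1 function.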
FLuc counter – firefly luciferase modulation, counter-screen for miR-21 project; purified FLuc, Km substrates, luminescence inhibition; Potency, µM (doses to about 57.5 µM), for inactives: at the highest dose activity change, negative = inhibition, most hits filed as inhibitors; hit rate 6.9% among 360,000; AID 588342;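 also: plate controls were vehicle for no effect and reference inhibitor for full effect; nearly all actives have a fitted effect of over 55% in size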
Target sequence (P08659 whole entry, looked up): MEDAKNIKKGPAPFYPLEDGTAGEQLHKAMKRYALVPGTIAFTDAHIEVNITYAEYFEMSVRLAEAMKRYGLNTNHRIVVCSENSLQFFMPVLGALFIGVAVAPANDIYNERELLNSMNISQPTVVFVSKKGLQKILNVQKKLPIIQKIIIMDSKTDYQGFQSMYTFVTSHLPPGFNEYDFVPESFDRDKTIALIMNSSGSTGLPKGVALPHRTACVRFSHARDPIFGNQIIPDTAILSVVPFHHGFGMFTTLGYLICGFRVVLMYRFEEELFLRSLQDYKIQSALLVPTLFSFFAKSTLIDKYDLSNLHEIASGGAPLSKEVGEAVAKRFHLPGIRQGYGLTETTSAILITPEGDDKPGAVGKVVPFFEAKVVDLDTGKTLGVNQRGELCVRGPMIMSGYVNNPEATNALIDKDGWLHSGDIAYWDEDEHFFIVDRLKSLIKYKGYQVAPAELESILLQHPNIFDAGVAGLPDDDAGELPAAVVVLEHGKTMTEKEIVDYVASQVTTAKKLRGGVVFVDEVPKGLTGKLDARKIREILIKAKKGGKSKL
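Purified P. pyralis luciferase (10nM final) with 10uM D-luciferin and 10uM ATP (Km levels) in 50mM Tris acetate pH 7.5, 10mM Mg acetate, 0.01% Tween-20, 0.05% BSA; qHTS 6-point titration, ~60 µM downward; luminescence read.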
NPC1 prom act – activators of NPC1 promoter. Potency, µM (series often up to 9.22 µM), for inactives: at the highest dose activation, most hits filed as activators. Huh7 NPC1 promoter luciferase reporter, 24 h. hit rate 2.4% among 320,000; also: % of control where 0% means no effect; nearly all actives have a fitted effect of over 60% in size
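Huh7 cells stably carrying NPC1 promoter–luciferase, plated in Opti-MEM with 10% FBS for 2 h, were exposed to compound in DMSO for 24 h at 37 °C; luciferase reagent was added for 10 min and luminescence read.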
SMN2 splice up – increases expression of the SMN2 splice variant | Potency, µM (highest dose often 46.1 µM), without a hit: at the top dose activity change, positive = activation, hits mostly activators | hit rate 2.8% among 210,000 | AID 1458 | HEK293 SMN2-luciferase splicing reporter, luminescence, 30-36 h; also: % of control where 0% means no effect; nearly all actives have a fitted effect of over 55% in size
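qHTS luciferase splicing reporter: luminescence rises when SMN2 exon 7 is included in transfected HEK293 cells. Compound exposure lasted 30-36 h at 37C, with 4.5 mM final sodium butyrate as control, followed by a ONE-Glo read.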
ELG1 genotoxic – induces genotoxicity in HEK293T cells with luciferase-tagged ELG1. AID 504466. HEK293T ELG1-luciferase reporter, luminescence, 16 h. hit rate 1.3% among 330,000. Potency, µM (titrated, usually from 46 µM), for inactives: top-dose activity change, positive = activation, actives largely listed as activators; also: % of control where 0% means no effect; nearly all actives have a fitted effect of over 60% in size
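Step 1: seed 2,000 HEK293T ELG1-luciferase cells per well. Step 2: add compound or DMSO, incubate 16 hr at 37 °C. Step 3: ONE-Glo, 30 min at room temperature, read luminescence.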
Active calls of the source: *; u = inconclusive; x = no result given; [ ] = dose if it differs, or a comment. Compounds with a hit are over-represented: about 9.4% of the library has one in this group of screens. Calls follow the shape of the dose curve; as a rule, active = well fitted curve in the direction sought with a large enough effect; inconclusive = small, poorly fitted or top-dose-only effect, or another doubt; inactive = no such curve, though single readings can be large; an effect the other way counts as inactive or inconclusive. Potency is read from the fitted curve at half-maximal effect.

SMILES	Rab9 prom act	ELG1 repair inh	FLuc counter	NPC1 prom act	SMN2 splice up	ELG1 genotoxic
CCc1cccc(C)c1NC(=O)CSc1nc(C)cc(C)c1C(=O)Nc1ccccc1	x	x	-9.1%	x	x	x
O=C(COc1ccc(Cl)cc1Cl)Nc1cccnc1	-4.6%	u	6.75µM*	17.9%	-9.3%	u
Cc1ccc(-n2nnc3c(sc4nc(C)c(C)cc43)c2=O)cc1Cl	x	x	3.6%	x	-7.6%	x
O=[N+]([O-])c1ccc(C(O)CSC(=S)N2CCCCC2)cc1 (centres undefined)	25.3%	u	16.9µM*	2.82µM*	x	16.9%
O=C(Nc1ccccc1Br)N1CCN2CCCCC2C1 (centres undefined)	x	x	5.0%	x	x	x
CCC(=O)C1=C(c2cccc(OC)c2)N(C(=O)CC)n2c(nnc2C2CCCCC2)S1	x	x	-1.2%	x	x	x
O=[N+]([O-])c1cccc2ccc(/C=C/c3ccc(Cl)cc3)nc12	u	u	u	u	x	-0.6%
O=C(Nc1ccc(F)c(Cl)c1)c1ccc2c(c1)OCO2	1.26µM*	u	4.78µM*	1.78µM*	x	u
COc1ccc(C(=O)Nc2ccc3oc(-c4cccnc4)nc3c2)cc1OC	-18.6%	u	1.2%	-1.9%	-15.5%	-6.8%
CN(C)S(=O)(=O)c1cc(NC(=O)CSc2nn(-c3ccc(Cl)cc3)c(=S)s2)ccc1Cl	0.4%	u	6.0%	-0.8%	-62.8%	1.1%
O=C(Nc1nc2ccccc2[nH]1)c1cccc(Cl)c1	0.708µM*	u	2.13µM*	1µM*	x	16.4µM*
CSc1ccccc1NC(=O)c1cc(C(C)C)on1	u	u	21.3µM*	u	18.5%	11.6µM*
COc1cc(NC(=O)Cn2cc(C(=O)c3ccc(F)cc3)c(=O)c3ccc(C)nc32)cc(OC)c1	x	x	-5.7%	x	x	x
Cc1nc2c3ccccc3nc(NNC(=O)CCC(=O)N3CCN(c4cc(Cl)ccc4C)CC3)n2n1	x	x	-17.4%	x	0.5%	x
Nc1ccc(C(=O)N/N=C\c2cc(N=Nc3cccc4ccccc34)ccc2O)cc1	1.4%	u	7.57µM*	-7.2%	-75.5%	-7.1%
Cc1ccc(OCC(=O)Nc2ccc3nc(SCC(=O)Nc4ccc(C)cc4C)sc3c2)cc1	x	x	1.4%	x	x	x
CC1C/C(=C/c2ccncc2)C(=O)/C(=C/c2ccncc2)C1 (centres undefined)	-35.6%	20.6µM*	-11.2%	-42.3%	x	-22.2%
Cc1ccccc1CCNC(=O)c1ccc2c(c1)nc1n2CCCCC1	x	x	0.536µM*	x	x	x
CN1CCc2c(sc3c2C(=O)NC(c2cccc(OC(=O)c4cccs4)c2)N3)C1 (centres undefined)	3.2%	u	16.9µM*	0.9%	u	18.9%
CC(C)(C)C(=O)N1CCN(c2ccc(NC(=O)c3ccc4c(c3)OCCO4)cc2)CC1	-8.8%	16.4µM*	u	-2.7%	x	-27.9%
COc1ccc(-c2cc(C(=O)N3CCN(c4ccccc4)CC3)c3ccccc3n2)cc1OC	-2.4%	16.4µM*	15.1µM*	-3.3%	24.7%	-15.4%
CCOc1ccc(Nc2oc(/C=C/c3cccc(OC)c3)nc2C#N)cc1	x	x	-7.9%	x	-4.8%	x
C/C(=N\NC(=O)C1CC1)c1cccc(NC(=O)c2cccc(Cl)c2)c1	2.3%	u	u	2.6%	21.6%	0.0%
COc1ccc(-c2cc(C(=O)Oc3ccc([N+](=O)[O-])cc3)c3ccccc3n2)cc1	22.3%	u	5.36µM*	14.9%	u	12.5%
COc1ccc(-c2cc3nc4c(c(N5CCC6(CC5)OCCO6)n3n2)CCC4)cc1	-0.5%	u	-2.7%	-4.1%	x	-0.5%
SMILES	Rab9 prom act	ELG1 repair inh	FLuc counter	NPC1 prom act	SMN2 splice up	ELG1 genotoxic
Cc1cccc(C(=O)NCC(=O)OCc2cc(=O)n3nc(C)sc3n2)c1	x	x	5.2%	x	x	x
C=CCOc1c(Br)cc(/C=C2/NC(=S)N(C(C)=O)C2=O)cc1OC	-3.3%	-13.2%	1.51µM*	-0.4%	8.6%	23.1%
CC(C)c1ccc(C(O)Cc2nc3ccccc3n2C)cc1 (centres undefined)	3.98µM*	u	9.53µM*	u	x	u
Cn1c(Nn2cnnc2)nc2ccccc21	1.6%	8.3%	1.0%	0.5%	5.4%	-1.3%
Cc1ccc(CNC(=O)Cn2cc3c(n2)-c2c(oc(C(=O)N4CCOCC4)c2C)CC3)cc1	x	x	2.9%	x	x	x
Oc1ccccc1/C=N/Nc1nccnc1Cl	-17.3%	u	16.9µM*	-25.2%	-86.3%	13µM*
Cc1cccc(NC(=O)c2cnn(-c3ccccc3)c2C)c1C	3.98µM*	u	u	2.82µM*	x	u
Cc1nnc(NC(=O)c2oc3ccccc3c2C)s1	3.98µM*	u	3.01µM*	4.47µM*	x	18.3µM*
CC1C/C(=C/c2cccn2C)C(=O)/C(=C/c2cccn2C)C1 (centres undefined)	-5.0%	u	u	-9.1%	-14.2%	2.0%
COc1ccc(-c2nc3c(c4c2C[C@H](c2ccccc2)OC4)CN(C(=O)Cc2cccs2)CC3)c(C)c1	x	x	x	x	1.6%[9.22 µM]	x
Cc1ccc(NC(=O)c2cc3c(=O)[nH]c4ccccc4c3n2C)cc1F	x	x	-0.8%	x	-1.8%	x
Cc1cc(/C=C2/SC(=O)N(CC(=O)N3CCOCC3)C2=O)c(C)n1-c1ccccc1F	1.58µM*	u	0.379µM*	3.55µM*	11.2µM*	u
CCN1C/C(=C\c2cccc([N+](=O)[O-])c2)C(=O)/C(=C/c2cccc([N+](=O)[O-])c2)C1	-58.0%	3.26µM*	5.3%	-34.3%	-117.5%	-12.0%
COc1ccc(-c2noc(CSc3nc(N)cc(=O)[nH]3)n2)cc1	-1.6%	u	21.3µM*	4.0%	x	-0.4%
CCCCCc1ccc(OCCCC[n+]2ccc(C)cc2)c(CCCCC)c1	-29.3%	14.6µM*	1.8%	-28.0%	x	-9.6%
CC(C)c1ccc(/C=N/N2CCN(c3ccccn3)CC2)cc1	u	2.9%	u	u	x	2.9%
COc1cc2nc(-c3ccc(Br)o3)oc(=O)c2cc1OC	2.1%	10.3%	2.9%	-3.1%	-5.7%	5.8%
CCc1ccccc1NC(=O)c1nn(-c2ccc(C)cc2)c(=O)c2c1c1ccccc1n2C	x	x	0.9%	x	2.9%	x
Cc1ccc(-n2nc3ccc(NC(=O)c4oc5ccccc5c4C)cc3n2)cc1	x	x	0.6%	x	-1.6%	x
COCCCN1C(=O)c2ccc(C(=O)NCCc3ccccc3)cc2C1=O	u	u	6.01µM*	29.5%	x	u
CN(C)c1ccc(/C=N/NC(=O)CNC(=O)/C=C/c2ccccc2)cc1	u	u	2.39µM*	u	x	u
CCCn1c(/C=C/c2cc[n+](C)cc2)nc2ccccc21	-2.2%	-3.7%	-1.3%	-4.7%	x	-2.3%
CCSc1nnc(-c2cccs2)o1	-1.9%	u	-21.2%	14.3%	-7.0%	u

Bioassay records from PubChem.
